Our source for the growth inhibition values is PubChem BioAssay (NCI).

A short description of assay [1]: NCI Yeast Anticancer Drug Screen. Data for the rad50 strain (AID 155).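 Note: 0% = growth of vehicle-only cultures of the same strain.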 As to conditions: S. cerevisiae rad50 strain growth inhibition; at 50.0 µM; hits give high values. In short, it runs like this: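 Genetically altered yeast (DNA repair pathway); compound treatment; growth inhibition vs vehicle ctrl.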
A short description of assay [2]: NCI Yeast Anticancer Drug Screen. Data for the mec2-1 strain (AID 157). As to conditions: S. cerevisiae mec2-1 strain, at 50.0 µM, hits give high values. In short, it runs like this:
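Mutant yeast (mec2-1) grown with compound; growth inhibition relative to vehicle control reported.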

A short description of assay [3]: NCI Yeast Anticancer Drug Screen. Data for the sgs1 mgt1 strain (AID 161).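 Note: 0% = growth of cultures given vehicle only.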 The note with it: S. cerevisiae sgs1 mgt1 strain, at 50.0 µM, hits give high values. In short, it runs like this:
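This yeast growth screen uses a strain with defined DNA-repair lesions; compound-treated growth is compared with vehicle-treated growth.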

The nature of assay [4]: NCI Yeast Anticancer Drug Screen. Data for the cln2 rad14 strain (AID 165).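 Note: 0% = growth equal to vehicle treated cultures.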 The note with it: S. cerevisiae cln2 rad14 strain, at 50.0 µM, hits give high values. An outline of the steps: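 Readout is yeast growth inhibition versus vehicle-treated controls, using a strain with cln2 and rad14 alterations exposed to compound.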
The nature of assay [5]: NCI Yeast Anticancer Drug Screen. Data for the bub3 strain (AID 167). As to conditions: S. cerevisiae bub3 mutant strain, at 50.0 µM, hits give high values. In short, it runs like this:
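Yeast carrying a defined mutation is treated with each compound, and growth is compared with that of vehicle-exposed cells to give inhibition.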

Assay [6] in a line: NCI Yeast Anticancer Drug Screen. Data for the mlh1 rad18 strain (AID 175). The note with it: S. cerevisiae mlh1 rad18 strain growth inhibition; at 50.0 µM; hits give high values. In short, it runs like this:
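Genetically defined yeast (DNA repair-deficient) exposed to compounds; growth inhibition determined relative to vehicle.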

About 79,000 compounds went through this panel and 15% of them were active in at least one assay; those are over-represented in the sample as a whole. Values without a mark were called inactive. Activity calls are given as the source filed them. Cut-off read from the data, not from the text of the source: active = growth inhibition above about 70%; inactive = the rest.

Regarding `C=CC(C)C1C(C)C(Cl)CC(Cl)C1OC(=O)c1ccccc1` (stereo not drawn), the growth inhibition in assay [1] is 14.1%; in assay [2], -0.65%; in assay [3], 10.7%; in assay [4], -2.3%; in assay [5], 17.8%; in assay [6] it was -11.3%.
Regarding `O=C(O)c1scc2c1CCCC2`, the growth inhibition is -1.65% in assay [1]; -21.7% in assay [2]; -7.5% in assay [3]; -67% in assay [4]; -22.3% in assay [5]; -39.6% in assay [6].
On to `OC(Cc1cccnc1)(c1ccccc1)c1cccc2ccccc12` (stereo not drawn), for which the growth inhibition in assay [1] is 12.3%; in assay [2], 13.8%; in assay [3] it was -2.3%; in assay [4], 7.45%; in assay [5], 10.5%; in assay [6] it was 13.9%.
In the case of `Cc1nnc2c3nccnc3c(Cl)nn12`, the growth inhibition in assay [1] was 20.8%; in assay [2] it was 25%; in assay [3], 56.3%; in assay [4], 20.3%; in assay [5] it was 9%; in assay [6], 24.1%.
As for `OC(c1ccc(Cl)cc1)c1nc2ccccc2[nH]1` (stereo not drawn), the growth inhibition in assay [1] is 40.8%; in assay [2], 18.4%; in assay [3], 35.5%; in assay [4], 15.9%; in assay [5], 19.1%; in assay [6] it was 33.5%.
Consider `CCCCCCCCCCCCCCCCOc1ccc2ccccc2c1`, for which the growth inhibition in assay [1] was 4.15%; in assay [2], -6.25%; in assay [3] it was 14.9%; in assay [4], -56.4%; in assay [5] it was 10.2%; in assay [6] it was 29.2%.
Turning to `CC(=O)Nc1ccc2ccccc2c1`, the growth inhibition in assay [1] is 7.15%; in assay [2], 5.4%; in assay [3], 0.3%; in assay [4] it was -25.1%; in assay [5] it was -4.1%; in assay [6], 1.4%.
On to `Cn1c(=O)c2c(ncn2CCNCC(O)c2cc(C(C)(C)C)c(O)c(C(C)(C)C)c2)n(C)c1=O` (stereo not drawn), for which the growth inhibition in assay [1] was 31.2%; in assay [2], 6.35%; in assay [3] it was 19%; in assay [4] it was 16.8%; in assay [5], -3.2%; in assay [6] it was 11.2%.
With `CCN1CC(O)c2cc(N=NC(N)=O)c(O)cc21` (stereo not drawn), the growth inhibition in assay [1] is -3.3%; in assay [2], 14.9%; in assay [3], 3.1%; in assay [4] it was -8.85%; in assay [5], 3.85%; in assay [6] it was 23%.
`NC(=S)N/N=C(\c1ccccc1)c1cccc2ccccc12`: the growth inhibition in assay [1] is 5.1%; in assay [2] it was 50.7%; in assay [3], 59%; in assay [4], -35.3%; in assay [5], 58.5%; in assay [6], 33.5%.
As for `O=[N+]([O-])c1cc2c(c3nonc13)OCCCCO2`, the growth inhibition was 5.95% in assay [1]; 25.5% in assay [2]; 47.4% in assay [3]; 23.2% in assay [4]; 23.7% in assay [5]; 77% (active) in assay [6].
For `COc1ccc2ncc(COC(=O)NC3CCCCC3)c(COC(=O)NC3CCCCC3)c2c1`, the growth inhibition in assay [1] is 36.9%; in assay [2], -2.1%; in assay [3] it was 24.4%; in assay [4] it was -0.6%; in assay [5] it was -4.25%; in assay [6] it was 22.5%.
Consider `O=S(=O)(c1ccc(Br)cc1)S(=O)(=O)c1ccc(Br)cc1`, for which the growth inhibition was -22.6% in assay [1]; 0.7% in assay [2]; -23.1% in assay [3]; -13.9% in assay [4]; 23.2% in assay [5]; -16.1% in assay [6].
`O=c1[nH]c(=O)n(C2CC(O)C(CO)O2)c2ncncc12` (stereo not drawn): the growth inhibition in assay [1] is -0.85%; in assay [2], -0.3%; in assay [3], 4.45%; in assay [4] it was 2.15%; in assay [5], -10.1%; in assay [6], -57.1%.
Regarding `CN(C)c1ccc(/C=C/c2nc3ccc([N+](=O)[O-])cc3[nH]2)cc1`, the growth inhibition was -2.4% in assay [1]; 3.6% in assay [2]; 9.65% in assay [3]; 14.2% in assay [4]; 0.6% in assay [5]; 0.1% in assay [6].
Regarding `Cc1cc(O)c(C(c2cccnc2)c2c(O)cc(C)[nH]c2=O)c(=O)[nH]1`, the growth inhibition is 1.95% in assay [1]; -14.8% in assay [2]; -40.1% in assay [3]; 11.8% in assay [4]; -30.2% in assay [5]; 30.1% in assay [6].
Take `O=C1NCC/C1=C\c1ccc(Cl)c(Cl)c1`: the growth inhibition in assay [1] is 9.4%; in assay [2] it was -12.4%; in assay [3], -10.3%; in assay [4], -17.6%; in assay [5] it was -7.7%; in assay [6], -13.5%.
`COC(=O)/C(C)=C/C=C/C(OC)C(OC(N)=O)/C(C)=C/C(C)C(O)C(CC(C)CC1=C(OC)C(=O)C=C(N)C1=O)OC` (stereo not drawn): the growth inhibition was 5.85% in assay [1]; 24.8% in assay [2]; 17% in assay [3]; 9.3% in assay [4]; 2.85% in assay [5]; 13.8% in assay [6].
